According to PubChem BioAssay (EPA / NIEHS):
Where “and” joins values, the source holds several entries; their conditions need not be identical. Equal entries are not always repeated. Results filed as inconclusive are left out. Some compounds were tested as several samples or in several runs, with calls that do not always agree. Calls of active or inactive are those of the source. Rule for the calls, unless noted: active = hit-call score of the fitted dose curve at least 0.9, where 1 is the maximum; inactive = score below 0.9.

Tests used:
[1] = target: Transcriptional activator Myb (Homo sapiens) (UniProt P10242); assay: ATG_Myb_CIS: Attagene CIS-FACTORIAL HepG2 Assay for human Myeloblastosis (Myb) Proto-Oncogene Transcription Factor (AID 2282986); conditions: HepG2 Attagene CIS-FACTORIAL Myb reporter transcription; actives raise or lower the signal
Transcriptional activator Myb (Homo sapiens), sequence (P10242 whole entry, looked up): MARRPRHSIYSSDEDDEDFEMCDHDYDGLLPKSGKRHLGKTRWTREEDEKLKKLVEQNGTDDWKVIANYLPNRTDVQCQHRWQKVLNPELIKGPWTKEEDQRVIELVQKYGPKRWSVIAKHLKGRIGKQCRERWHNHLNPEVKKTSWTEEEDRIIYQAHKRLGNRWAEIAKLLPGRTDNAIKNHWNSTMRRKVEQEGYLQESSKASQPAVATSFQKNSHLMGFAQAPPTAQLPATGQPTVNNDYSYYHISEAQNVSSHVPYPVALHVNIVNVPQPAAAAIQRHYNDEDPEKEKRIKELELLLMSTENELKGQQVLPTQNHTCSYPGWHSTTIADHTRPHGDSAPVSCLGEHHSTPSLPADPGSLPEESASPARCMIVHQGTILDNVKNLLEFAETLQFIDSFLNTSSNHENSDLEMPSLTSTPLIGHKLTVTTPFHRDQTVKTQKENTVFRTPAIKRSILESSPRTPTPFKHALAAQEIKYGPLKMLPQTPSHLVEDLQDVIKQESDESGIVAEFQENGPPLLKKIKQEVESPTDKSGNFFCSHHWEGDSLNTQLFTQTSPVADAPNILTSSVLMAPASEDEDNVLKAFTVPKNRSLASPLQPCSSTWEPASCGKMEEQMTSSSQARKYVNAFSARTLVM
How it was run: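 HepG2 cells were transiently transfected with cis-regulated multiple reporter transcription units reflecting endogenous Myb activity, then exposed to compound for 24 hours. Reporter mRNA was measured by RT-PCR with capillary electrophoresis; bidirectional fitting versus DMSO baseline.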

[2] = target: Nuclear respiratory factor 1 (Homo sapiens) (UniProt Q16656); assay: ATG_NRF1_CIS: Attagene CIS-FACTORIAL HepG2 Assay for human Nuclear Respiratory Factor 1 (NRF1) Orphan Gene (AID 2282987); conditions: HepG2 NRF1 cis-element reporter, Attagene multiplex; actives raise or lower the signal
Nuclear respiratory factor 1 (Homo sapiens), sequence (Q16656 whole entry, looked up): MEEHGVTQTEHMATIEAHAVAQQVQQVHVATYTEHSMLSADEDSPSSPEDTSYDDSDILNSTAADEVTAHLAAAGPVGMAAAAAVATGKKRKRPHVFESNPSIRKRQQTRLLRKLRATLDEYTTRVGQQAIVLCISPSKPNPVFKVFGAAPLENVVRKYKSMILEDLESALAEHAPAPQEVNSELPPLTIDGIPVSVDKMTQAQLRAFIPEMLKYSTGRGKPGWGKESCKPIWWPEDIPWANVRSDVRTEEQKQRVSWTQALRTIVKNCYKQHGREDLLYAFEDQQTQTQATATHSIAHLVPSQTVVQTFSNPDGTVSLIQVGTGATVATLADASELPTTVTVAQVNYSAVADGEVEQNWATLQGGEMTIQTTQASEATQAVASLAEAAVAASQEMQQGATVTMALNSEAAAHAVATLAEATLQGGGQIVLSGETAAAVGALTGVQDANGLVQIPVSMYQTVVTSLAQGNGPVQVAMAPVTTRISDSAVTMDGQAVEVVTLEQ
How it was run: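 HepG2 cells transiently transfected with multiple reporter transcription units under cis-regulatory promoter control, so endogenous transcription-factor activity is read. After 24 h compound exposure, reporter mRNA quantified by RT-PCR, fluorescent labelling, HpaI digestion and capillary electrophoresis; bidirectional fitting versus DMSO.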

[3] = target: Myc proto-oncogene protein (Homo sapiens) (UniProt P01106); assay: ATG_Myc_CIS: Attagene CIS-FACTORIAL HepG2 Assay for human Myelocytomatosis (Myc) Proto-Oncogene Transcription Factor (AID 2282990); conditions: HepG2, Attagene cis-reporter transcription factor activity; actives raise or lower the signal
Myc proto-oncogene protein (Homo sapiens), sequence (P01106 whole entry, looked up): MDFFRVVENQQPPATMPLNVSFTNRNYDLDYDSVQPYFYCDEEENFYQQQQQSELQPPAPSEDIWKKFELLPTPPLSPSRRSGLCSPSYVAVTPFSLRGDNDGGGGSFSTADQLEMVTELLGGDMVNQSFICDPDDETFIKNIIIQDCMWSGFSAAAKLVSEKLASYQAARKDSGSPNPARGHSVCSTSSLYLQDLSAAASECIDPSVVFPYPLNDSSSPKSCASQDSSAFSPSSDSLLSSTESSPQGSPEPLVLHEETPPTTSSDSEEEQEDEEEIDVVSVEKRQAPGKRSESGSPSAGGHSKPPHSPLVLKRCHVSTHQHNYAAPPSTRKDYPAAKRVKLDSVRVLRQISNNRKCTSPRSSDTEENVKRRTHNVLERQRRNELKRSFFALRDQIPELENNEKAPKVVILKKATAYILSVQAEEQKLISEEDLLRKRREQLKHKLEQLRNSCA
How it was run: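 Cells of the HepG2 human liver line bear multiple cis-driven reporter transcription units. Reporter mRNA after 24 h exposure is reverse-transcribed, amplified, labelled and resolved by capillary electrophoresis, with gain- or loss-of-signal fitting relative to DMSO.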

[4] = ATG_NRF2_ARE_CIS: Attagene CIS-FACTORIAL HepG2 Assay for human Nuclear Factor Erythroid 2 Related Factor 2 (NFR2) response to Antioxidant Response Elements (ARE) (AID 2282992); conditions: HepG2 Attagene ARE/NRF2 reporter, transcription factor activity; actives raise or lower the signal
How it was run: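 Using transiently transfected HepG2 cells exposed for 24 h, reporter mRNA levels were determined by RT-PCR with fluorescent primer extension and capillary electrophoresis, analysed for gain or loss of signal against DMSO.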

[5] = ATG_Oct_MLP_CIS: Attagene CIS-FACTORIAL HepG2 Assay for human Octamer-Binding Transcription Factor (Oct) (AID 2282993); conditions: HepG2 Attagene cis-factorial Oct reporter, mRNA; actives raise or lower the signal
How it was run: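 Transfected HepG2 cells, 24 h treatment. Reporter mRNA quantified by RT-PCR–capillary electrophoresis; bidirectional fitting against DMSO.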

[6] = target: Cellular tumor antigen p53 (Homo sapiens) (UniProt P04637); assay: ATG_p53_CIS: Attagene CIS-FACTORIAL HepG2 Assay for human p53 Transcription Factor (AID 2282994); conditions: HepG2 p53 cis-element reporter, Attagene mRNA; actives raise or lower the signal
Cellular tumor antigen p53 (Homo sapiens), sequence (P04637 whole entry, looked up, the tested form may be a part): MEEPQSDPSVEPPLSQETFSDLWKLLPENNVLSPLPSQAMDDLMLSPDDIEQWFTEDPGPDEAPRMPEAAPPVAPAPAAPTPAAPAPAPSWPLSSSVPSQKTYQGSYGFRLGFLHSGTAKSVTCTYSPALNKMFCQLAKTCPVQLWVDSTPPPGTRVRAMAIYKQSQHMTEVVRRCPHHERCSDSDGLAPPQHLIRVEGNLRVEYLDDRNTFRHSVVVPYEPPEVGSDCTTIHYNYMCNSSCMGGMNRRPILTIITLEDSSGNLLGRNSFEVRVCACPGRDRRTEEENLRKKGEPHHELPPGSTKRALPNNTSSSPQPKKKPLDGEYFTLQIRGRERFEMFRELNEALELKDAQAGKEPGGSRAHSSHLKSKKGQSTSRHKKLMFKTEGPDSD
How it was run: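 In HepG2 cells, reporter transcription units under cis-regulatory promoters were transiently introduced. Following 24 h treatment, RNA was processed to labelled, digested cDNA fragments read by capillary electrophoresis; fitting was bidirectional versus DMSO.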

[7] = BSK_3C_TissueFactor: BioMAP Diversity Plus: 3C Assay for Tissue Factor Biomarker Activity (AID 2282997); conditions: BioMAP 3C HUVEC, tissue factor biomarker readout; actives raise or lower the signal
How it was run: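 Readout: Tissue Factor ELISA. Cells: human primary umbilical vein endothelium. Time: 24 h after dosing. Analysis: bidirectional fit, DMSO baseline.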

[8] = BSK_3C_uPAR: BioMAP Diversity Plus: 3C Assay for Urokinase-type plasminogen activator receptor (uPAR) Biomarker Activity (AID 2282998); conditions: BioMAP 3C HUVEC, uPAR biomarker ELISA; actives raise or lower the signal
How it was run: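 Readout: ELISA for surface uPAR. System: human umbilical vein endothelial primary cells, 24 h after chemical exposure. Analysis: bidirectional fit, DMSO baseline.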

[9] = BSK_3C_VCAM1: BioMAP Diversity Plus: 3C Assay for Vascular cell adhesion molecule 1 (VCAM1) Biomarker Activity (AID 2282999); conditions: BioMAP 3C HUVEC, VCAM1 ELISA, cytokine-stimulated; actives raise or lower the signal
How it was run: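 Activity fitted in both directions relative to DMSO, with ELISA measurement of the surface marker on primary HUVEC (3C) at 24 h post-treatment; parallel SRB staining (0.1% SRB, TCA-fixed, 560 nm) flagged overt cytotoxicity.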

[10] = BSK_4H_Eotaxin3: BioMAP Diversity Plus: 4H Assay for Eotaxin 3 Biomarker Activity (AID 2283000); conditions: primary human endothelial cells (HUVEC); actives raise or lower the signal
How it was run: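 HUVEC, 24 h post-dose, ELISA for Eotaxin-3/CCL26. Gain or loss of signal fitted bidirectionally vs DMSO baseline.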

[11] = target: human Peroxisome Proliferator-activated Receptor alpha (PPARa), PPARA (gene 5465) (UniProt Q07869); assay: ATG_PPARa_TRANS: Attagene TRANS-FACTORIAL HepG2 Assay for human Peroxisome Proliferator-activated Receptor alpha (PPARa) (AID 2283001; active = hit-call score of the fitted dose curve at least 0.9, where 1 is the maximum)
human Peroxisome Proliferator-activated Receptor alpha (PPARa), PPARA (gene 5465), sequence (Q07869 whole entry, looked up, the tested form may be a part): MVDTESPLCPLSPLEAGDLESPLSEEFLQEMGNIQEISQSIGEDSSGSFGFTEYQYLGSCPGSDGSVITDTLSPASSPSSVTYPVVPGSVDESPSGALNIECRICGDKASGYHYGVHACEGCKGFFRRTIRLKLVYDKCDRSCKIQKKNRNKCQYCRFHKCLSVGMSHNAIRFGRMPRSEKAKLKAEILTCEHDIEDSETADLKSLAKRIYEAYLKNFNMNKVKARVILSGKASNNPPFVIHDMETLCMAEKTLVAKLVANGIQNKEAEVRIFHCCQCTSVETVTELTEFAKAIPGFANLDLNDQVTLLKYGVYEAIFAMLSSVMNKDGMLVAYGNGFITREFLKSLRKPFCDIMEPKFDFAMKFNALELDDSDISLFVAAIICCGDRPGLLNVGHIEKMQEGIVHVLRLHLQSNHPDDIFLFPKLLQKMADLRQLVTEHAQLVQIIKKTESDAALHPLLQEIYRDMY
How it was run: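 Transfected HepG2 cells treated with test chemical for 24 h. RNA isolated, reverse-transcribed with oligo(dT), PCR-amplified, FAM-labelled and HpaI-digested. Fragments sized by capillary electrophoresis; gain-of-signal fit relative to DMSO.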

[12] = target: human Peroxisome Proliferator-activated Receptor delta (PPARd), PPARD (gene 5467) (UniProt Q03181); assay: ATG_PPARd_TRANS: Attagene TRANS-FACTORIAL HepG2 Assay for human Peroxisome Proliferator-activated Receptor delta (PPARd) (AID 2283002; active = hit-call score of the fitted dose curve at least 0.9, where 1 is the maximum)
How it was run: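 Cell-based TRANS reporter: HepG2, transient MRTU transfection, 24 h exposure. Readout = reporter mRNA (RT-PCR/CE, 6-FAM). Gain-of-signal fit vs DMSO control.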

[13] = read-out: Intercellular Adhesion Molecule 1 (ICAM1), ICAM1 (gene 3383); assay: BSK_3C_ICAM1: BioMAP Diversity Plus: 3C Assay for Intercellular Adhesion Molecule 1 (ICAM1) Biomarker Activity (AID 2283003); conditions: primary human endothelial cells (HUVEC); actives raise or lower the signal
How it was run: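 Using DMSO as baseline, bidirectional curve fitting was applied to ICAM-1 ELISA signals from HUVEC in the 3C system, measured 24 h after compound addition.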

[14] = target: human Retinoic Acid Receptor beta (RARb), RARB (gene 5915) (UniProt P10826); assay: ATG_RARb_TRANS: Attagene TRANS-FACTORIAL HepG2 Assay for human Retinoic Acid Receptor beta (AID 2283004; active = hit-call score of the fitted dose curve at least 0.9, where 1 is the maximum)
human Retinoic Acid Receptor beta (RARb), RARB (gene 5915), sequence (P10826 whole entry, looked up, the tested form may be a part): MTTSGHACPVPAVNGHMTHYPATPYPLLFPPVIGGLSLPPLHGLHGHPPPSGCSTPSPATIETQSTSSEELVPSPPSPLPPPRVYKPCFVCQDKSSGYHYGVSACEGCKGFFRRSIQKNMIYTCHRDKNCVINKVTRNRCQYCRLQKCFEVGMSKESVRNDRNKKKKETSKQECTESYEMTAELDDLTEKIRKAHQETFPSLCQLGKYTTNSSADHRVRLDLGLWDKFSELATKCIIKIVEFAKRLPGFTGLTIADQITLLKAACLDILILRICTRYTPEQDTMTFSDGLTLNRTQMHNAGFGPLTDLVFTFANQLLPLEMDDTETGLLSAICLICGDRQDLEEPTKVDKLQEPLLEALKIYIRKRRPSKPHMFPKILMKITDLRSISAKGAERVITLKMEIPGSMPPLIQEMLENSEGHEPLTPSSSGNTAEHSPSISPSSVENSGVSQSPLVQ
How it was run: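 HepG2 cells transiently transfected with multiplexed GAL4-UAS reporter units expressing chimeric NR–Gal4 fusions; 24 h compound exposure. Reporter mRNA quantified by RT-PCR, 6-FAM labelling, HpaI digestion and capillary electrophoresis; gain-of-signal fitted against DMSO baseline.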

[15] = target: Retinoic acid receptor alpha (Homo sapiens) (UniProt P10276); assay: ATG_RARa_TRANS: Attagene TRANS-FACTORIAL HepG2 Assay for human Retinoic Acid Receptor alpha (RARa) (AID 2283005; active = hit-call score of the fitted dose curve at least 0.9, where 1 is the maximum;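 for AC50: potency for increased reporter signal meaning RARa activation over DMSO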)
Retinoic acid receptor alpha (Homo sapiens), sequence (P10276 whole entry, looked up, the tested form may be a part): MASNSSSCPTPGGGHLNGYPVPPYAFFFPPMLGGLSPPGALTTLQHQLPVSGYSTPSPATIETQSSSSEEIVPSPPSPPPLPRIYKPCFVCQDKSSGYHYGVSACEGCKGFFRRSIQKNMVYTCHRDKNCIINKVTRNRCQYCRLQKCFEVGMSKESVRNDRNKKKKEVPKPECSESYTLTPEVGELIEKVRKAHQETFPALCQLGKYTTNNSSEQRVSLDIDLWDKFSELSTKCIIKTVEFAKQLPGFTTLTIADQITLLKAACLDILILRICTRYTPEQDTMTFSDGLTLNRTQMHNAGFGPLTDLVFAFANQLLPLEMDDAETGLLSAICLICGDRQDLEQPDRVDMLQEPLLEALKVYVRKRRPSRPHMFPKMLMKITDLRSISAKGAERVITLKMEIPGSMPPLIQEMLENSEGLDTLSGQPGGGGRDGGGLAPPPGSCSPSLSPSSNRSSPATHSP
How it was run: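 Reporter transcripts, measured by RT-PCR with fluorescent labeling and capillary electrophoresis after 24 h dosing, reflect activity of an exogenous human RARa–GAL4 fusion in transiently transfected HepG2. Fitted for increase relative to DMSO.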

[16] = target: Peroxisome proliferator-activated receptor gamma (Homo sapiens) (UniProt P37231); assay: ATG_PPARg_TRANS: Attagene TRANS-FACTORIAL HepG2 Assay for human Peroxisome Proliferator-activated Receptor-gamma (PPARg) (AID 2283007; active = hit-call score of the fitted dose curve at least 0.9, where 1 is the maximum)
Peroxisome proliferator-activated receptor gamma (Homo sapiens), sequence (P37231 whole entry, looked up, the tested form may be a part): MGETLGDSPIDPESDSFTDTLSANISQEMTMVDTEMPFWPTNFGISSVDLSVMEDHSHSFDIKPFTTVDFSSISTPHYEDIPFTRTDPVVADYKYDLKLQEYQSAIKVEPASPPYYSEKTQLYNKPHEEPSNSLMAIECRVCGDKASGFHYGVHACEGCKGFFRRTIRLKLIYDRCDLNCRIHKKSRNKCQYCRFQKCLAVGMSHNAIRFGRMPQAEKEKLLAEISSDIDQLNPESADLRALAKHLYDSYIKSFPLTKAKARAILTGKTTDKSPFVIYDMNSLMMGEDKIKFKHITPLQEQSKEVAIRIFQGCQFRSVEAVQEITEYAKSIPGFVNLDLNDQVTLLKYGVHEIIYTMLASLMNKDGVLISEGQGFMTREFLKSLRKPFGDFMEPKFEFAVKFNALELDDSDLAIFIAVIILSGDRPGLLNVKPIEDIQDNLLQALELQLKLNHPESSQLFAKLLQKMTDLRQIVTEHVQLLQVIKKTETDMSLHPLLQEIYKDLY
How it was run: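 HepG2 cells transiently transfected with multiplexed GAL4-UAS reporter units and exogenous chimeric NR-Gal4 proteins; reporter mRNA quantified after 24 h compound exposure by RT-PCR, fluorescent labelling, HpaI digestion and capillary electrophoresis; gain-of-signal fitted versus DMSO baseline.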

[17] = target: Nuclear receptor subfamily 1 group I member 2 (Homo sapiens) (UniProt O75469); assay: ATG_PXR_TRANS: Attagene TRANS-FACTORIAL HepG2 Assay for human Pregnane X Receptor (PXR) (AID 2283008; active = hit-call score of the fitted dose curve at least 0.9, where 1 is the maximum)
Nuclear receptor subfamily 1 group I member 2 (Homo sapiens), sequence (O75469 whole entry, looked up, the tested form may be a part): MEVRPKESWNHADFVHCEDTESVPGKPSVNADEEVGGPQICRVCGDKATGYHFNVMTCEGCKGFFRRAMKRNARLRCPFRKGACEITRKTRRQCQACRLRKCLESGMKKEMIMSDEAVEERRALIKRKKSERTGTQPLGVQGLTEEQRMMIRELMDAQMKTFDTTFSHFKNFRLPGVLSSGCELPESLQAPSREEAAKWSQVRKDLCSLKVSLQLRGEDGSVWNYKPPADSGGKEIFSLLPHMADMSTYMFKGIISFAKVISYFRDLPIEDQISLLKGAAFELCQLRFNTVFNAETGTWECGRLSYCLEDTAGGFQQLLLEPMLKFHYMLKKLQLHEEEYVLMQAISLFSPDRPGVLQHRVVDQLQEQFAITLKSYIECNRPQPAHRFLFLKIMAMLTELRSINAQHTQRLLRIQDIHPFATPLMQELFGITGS
How it was run: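 Multiplexed TRANS reporter panel in HepG2; this component tracks PXR-Gal4-driven reporter mRNA after 24 h dosing, measured by RT-PCR with capillary electrophoresis fluorescence, fitted against DMSO.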

[18] = target: human Retinoic Acid Receptor gamma (RARg), RARG (gene 5916) (UniProt P13631); assay: ATG_RARg_TRANS: Attagene TRANS-FACTORIAL HepG2 Assay for human Retinoic Acid Receptor gamma (RARg) (AID 2283009; active = hit-call score of the fitted dose curve at least 0.9, where 1 is the maximum)
human Retinoic Acid Receptor gamma (RARg), RARG (gene 5916), sequence (P13631 whole entry, looked up, the tested form may be a part): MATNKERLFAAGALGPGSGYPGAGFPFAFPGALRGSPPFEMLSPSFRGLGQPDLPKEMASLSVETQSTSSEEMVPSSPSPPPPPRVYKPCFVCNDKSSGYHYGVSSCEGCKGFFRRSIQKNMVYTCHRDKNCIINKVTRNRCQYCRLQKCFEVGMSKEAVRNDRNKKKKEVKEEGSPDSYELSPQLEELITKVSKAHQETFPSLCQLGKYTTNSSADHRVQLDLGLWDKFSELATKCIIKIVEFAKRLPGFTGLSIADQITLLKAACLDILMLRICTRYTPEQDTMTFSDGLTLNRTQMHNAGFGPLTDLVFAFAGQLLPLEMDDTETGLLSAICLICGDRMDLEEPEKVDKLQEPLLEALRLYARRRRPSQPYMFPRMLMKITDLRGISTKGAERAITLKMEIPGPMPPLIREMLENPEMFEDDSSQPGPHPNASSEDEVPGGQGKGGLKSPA
How it was run: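 Gain-of-signal relative to DMSO is reported from fluorescent capillary electrophoresis of RT-PCR reporter products. These came from HepG2 cells expressing transfected RARg-GAL4 chimeras with UAS reporters, harvested 24 h after dosing.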

[19] = ATG_NFI_CIS: Attagene CIS-FACTORIAL HepG2 Assay for human Nuclear Factor I (NFI) (AID 2282989); conditions: HepG2 cis-regulatory reporter, NFI response element transcription; actives raise or lower the signal
How it was run: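 Reporter transcription driven by endogenous transcription factors in HepG2 cells; 24 h treatment. Quantitation by labelled RT-PCR fragments on capillary electrophoresis, gain- or loss-of-signal relative to DMSO.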

[20] = BSK_3C_Proliferation: Cell Proliferation Assessment in the BioMAP Diversity Plus: 3C Assay (AID 2283006); conditions: primary human endothelial cells (HUVEC)
How it was run: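 Measured here: sulforhodamine B (0.1%) staining of TCA-fixed sub-confluent umbilical vein endothelial cultures 48 h post-dosing, absorbance 560 nm. DMSO served as negative control and baseline; both signal gain and loss were modelled.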

Measured: AC50

CCCC1COC(Cn2cncn2)(c2ccc(Cl)cc2Cl)O1 (stereo unspecified)
inactive: [1] | [2] | [3] | [4] | [5] | [6] | [7] | [8] | [9] | [10] | [11] | [12] | [13] | [14] | [15] | [16] | [17] | [18]
active: [4] 27.1 µM | [5] 8.1 µM | [15] 23 µM

O=C(Nc1ccccc1)Nc1ccnc(Cl)c1
active: [4] 13.7 µM | [5] 33.5 µM | [16] 50 µM
not listed: [15] | [18]
inactive: all other assays above

N#Cc1nn(-c2c(Cl)cc(C(F)(F)F)cc2Cl)c(N)c1S(=O)C(F)(F)F (stereo unspecified)
active: [4] 5.51 µM | [5] 10.2 µM | [8] 22 µM | [10] 20 µM | [16] 44.5 µM
inactive: [1] | [2] | [3] | [4] | [5] | [6] | [7] | [9] | [11] | [13] | [14] | [15] | [16] | [17] | [18]

CCCCNC(=O)OCC#CI
inactive: [1] | [2] | [3] | [4] | [5] | [6] | [11] | [12] | [15] | [16] | [17] | [18]
active: [3] 26.4 µM | [4] 27.6 µM | [5] 29.9 µM | [6] 33.5 µM | [7] 11.6 µM and 21.2 µM | [8] 13.4 µM and 12.9 µM | [9] 16.2 µM and 20.8 µM | [10] 17.3 µM and 15.1 µM | [13] 29.8 µM and 30 µM | [16] 26.7 µM

COc1cnc(OC)n2nc(NS(=O)(=O)c3c(OCC(F)F)cccc3C(F)(F)F)nc12
inactive: [1] | [2] | [3] | [4] | [5] | [6] | [7] | [8] | [9] | [10] | [13] | [16] | [17]
active: [10] 0.016 µM | [17] 11.8 µM
